# Measured values as given in article PMC11006913.
# Molecular target: PRRX1 (Homo sapiens, UniProt P54821 80-166)
# Assay: PBM; 200 nM protein, PBS
# Conditions: dsDNA, one strand shown
# PRRX1, sequence (P54821 80-166): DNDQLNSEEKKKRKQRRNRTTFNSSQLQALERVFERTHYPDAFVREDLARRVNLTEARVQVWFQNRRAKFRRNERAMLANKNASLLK
row,Sequence,binding signal
1,AATATCAA,"11.7 upbm affinity estimate (log intensity, higher = more binding, comparable within an allelic series)"
2,AATCAGCA,"12 upbm affinity estimate (log intensity, higher = more binding, comparable within an allelic series)"
3,TGATGAAA,"11.1 upbm affinity estimate (log intensity, higher = more binding, comparable within an allelic series)"
4,AATGTAAC,"11.3 upbm affinity estimate (log intensity, higher = more binding, comparable within an allelic series)"
5,ATTGAATG,"11.6 upbm affinity estimate (log intensity, higher = more binding, comparable within an allelic series)"
6,AAATATTC,"11.3 upbm affinity estimate (log intensity, higher = more binding, comparable within an allelic series)"
7,ACAATTCT,"10.5 upbm affinity estimate (log intensity, higher = more binding, comparable within an allelic series)"
8,AAAAGAAT,"11 upbm affinity estimate (log intensity, higher = more binding, comparable within an allelic series)"
9,ATACCTAA,"11.2 upbm affinity estimate (log intensity, higher = more binding, comparable within an allelic series)"
10,GGCTATAA,"11.4 upbm affinity estimate (log intensity, higher = more binding, comparable within an allelic series)"
11,AAATACGA,"11 upbm affinity estimate (log intensity, higher = more binding, comparable within an allelic series)"
12,TACATCAA,"11.1 upbm affinity estimate (log intensity, higher = more binding, comparable within an allelic series)"

# Molecular target: HOXB6 (Homo sapiens, UniProt P17509 132-218)
# Sequence (P17509 132-218): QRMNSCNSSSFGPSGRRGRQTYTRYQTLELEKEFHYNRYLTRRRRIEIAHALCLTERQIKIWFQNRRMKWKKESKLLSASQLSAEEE
# Assay: PBM; 200 nM protein, PBS
# Conditions: dsDNA, one strand shown
row,Sequence,binding signal
1,ATTTTTTA,"10.4 upbm affinity estimate (log intensity, higher = more binding, comparable within an allelic series)"
2,ATATACGA,"9.93 upbm affinity estimate (log intensity, higher = more binding, comparable within an allelic series)"
3,ACAAATTG,"10.4 upbm affinity estimate (log intensity, higher = more binding, comparable within an allelic series)"
4,AATGTACA,"10.3 upbm affinity estimate (log intensity, higher = more binding, comparable within an allelic series)"
5,TACTACGA,"10.1 upbm affinity estimate (log intensity, higher = more binding, comparable within an allelic series)"
6,ATCATAAT,"11.2 upbm affinity estimate (log intensity, higher = more binding, comparable within an allelic series)"
7,ACATATCT,"10 upbm affinity estimate (log intensity, higher = more binding, comparable within an allelic series)"
8,TGTAAACA,"10 upbm affinity estimate (log intensity, higher = more binding, comparable within an allelic series)"
9,ATTAGCGC,"10.6 upbm affinity estimate (log intensity, higher = more binding, comparable within an allelic series)"
10,AGTATCTA,"10.2 upbm affinity estimate (log intensity, higher = more binding, comparable within an allelic series)"
11,ATGTAATC,"10.5 upbm affinity estimate (log intensity, higher = more binding, comparable within an allelic series)"
12,CTATTTTA,"10.5 upbm affinity estimate (log intensity, higher = more binding, comparable within an allelic series)"
13,AAGATTTA,"10 upbm affinity estimate (log intensity, higher = more binding, comparable within an allelic series)"
14,GCATAGTA,"9.78 upbm affinity estimate (log intensity, higher = more binding, comparable within an allelic series)"
15,AAATAAAC,"10.5 upbm affinity estimate (log intensity, higher = more binding, comparable within an allelic series)"
16,ATAATGTG,"11.1 upbm affinity estimate (log intensity, higher = more binding, comparable within an allelic series)"
17,CATTATGA,"11 upbm affinity estimate (log intensity, higher = more binding, comparable within an allelic series)"
18,GGTTAATA,"10.9 upbm affinity estimate (log intensity, higher = more binding, comparable within an allelic series)"
